# The supplement of paper PMC13380429
# Values without a mark were called inactive.
# Test system: Vero E6 infected with SARS-CoV-2
# Experiment: inhibition of SARS-CoV-2 cytopathic effect; higher = more antiviral protection, active = above 15
# Conditions: 48 h
Compound,inhibition of SARS-CoV-2 cytopathic effect (1 nM) [%],inhibition of SARS-CoV-2 cytopathic effect (8.33 nM) [%],inhibition of SARS-CoV-2 cytopathic effect (100 nM) [%],inhibition of SARS-CoV-2 cytopathic effect (833.33 nM),inhibition of SARS-CoV-2 cytopathic effect (10000 nM)
C=C(C)[C@@H]1[C@H]2OC(=O)[C@@H]1[C@]1(O)C[C@H]3O[C@]34C(=O)O[C@H]2[C@]14C [picrotoxinin],-2.53,-1.67,-2.12,-3.39%,-2.53%
Cc1cc2c(OCC(CNC(C)(C)C)OC(=O)c3ccccc3)cccc2[nH]1 (stereo not given) [bopindolol],-0.9,-1.91,-0.64,0.54%,0.29%
Nc1ccn([C@@H]2O[C@@](CO)(CCl)[C@@H](O)[C@H]2F)c(=O)n1,3.35,2.02,-3.04,-0.34%,2.59%
CCCNS(=O)(=O)Nc1ncnc(OCCOc2ncc(Br)cn2)c1-c1ccc(Br)cc1 [macitentan],0.7,-1.57,-0.9,1.28%,4.76%
Cc1ccc(-c2nc3ccc(C)cn3c2CC(=O)N(C)C)cc1,0.77,1.21,0.45,1.14%,-2.98%
COC(=O)/C=C/C(=O)N[C@@H]1CC[C@@]2(O)[C@H]3Cc4ccc(O)c5c4[C@@]2(CCN3CC2CC2)[C@H]1O5 [beta-funaltrexamine],-1.34,1.21,-0.8,1.68%,6.01%
COc1cc2c(cc1OC)-c1cc3ccc(OC)c(OC)c3c[n+]1CC2 [palmatine-chloride],-2.25,0.72,-0.15,-2.8%,2.04%
CC(C)Oc1ccc2c(=O)c3cc(C(=O)O)ccc3oc2c1,-2.35,-1.43,-1.13,-1.68%,-1%
Cc1cc(OCCN2CCOCC2)nn1-c1ccc2ccccc2c1,-2.51,-1.6,-2.06,0.03%,1.91%
Clc1ccc2c(c1)CCc1cccnc1C2=C1CCNCC1 [desloratadine],5.47,2,3.51,-0.44%,-5.42%
CCCCCCCCCCCCCCCC(=O)O[C@@H]1[C@@H](O)[C@@H](O)[C@@H]([C@H](NC(=O)[C@@H]2C[C@@H](CCC)CN2C)[C@H](C)Cl)O[C@@H]1SC [clindamycin-palmitate],-0.87,-2.61,-3.02,-0.74%,-3.94%
c1ccc(CN(CC2=NCCN2)c2ccccc2)cc1 [antazoline],-3.99,-2.45,-2.58,-1.01%,-3.78%
CC(C)(Oc1ccc(Cl)cc1)C(=O)O [clofibric-acid],0.55,2.02,0.3,2.45%,2.22%
Cc1onc(-c2ccccc2)c1C(=O)N[C@@H]1C(=O)N2[C@@H]1SC(C)(C)[C@@H]2C(=O)O [oxacillin],0.69,1.54,2.17,3.32%,1.32%
CCC[C@@H]1C[C@@H](C(=O)N[C@@H]([C@H]2O[C@H](SC)[C@H](OP(=O)(O)O)[C@@H](O)[C@H]2O)[C@H](C)Cl)N(C)C1 [Clindamycin phosphate],2.18,-1.74,2.16,1.59%,0.27%
CC1(C)[C@@H](OC(=O)CCC(=O)O)CC[C@]2(C)[C@H]3C(=O)C=C4[C@@H]5C[C@@](C)(C(=O)O)CC[C@]5(C)CC[C@@]4(C)[C@]3(C)CC[C@@H]12,0.51,0.66,1.43,1.74%,-1.29%
Cc1ccc(C(=O)C(C)CN2CCCCC2)cc1 (stereo not given) [tolperisone],-0.13,-1.26,-0.59,-1.06%,0.32%
CCCCOc1cc(CC2CNC(=O)N2)ccc1OC (stereo not given),-0.73,1.6,-3.01,-0.63%,-1.88%
COCCNC(=O)Cn1cnc([N+](=O)[O-])n1 [sanazole],-0.19,0.45,-0.68,-0.43%,-3%
Cn1cc(-c2ccc3c(c2)CCN3C(=O)Cc2cccc(C(F)(F)F)c2)c2c(N)ncnc21,0.06,0.68,1.48,32.5% (active),27.7% (active)

Compound,inhibition of SARS-CoV-2 cytopathic effect (1 nM) [%],inhibition of SARS-CoV-2 cytopathic effect (8.33 nM) [%],inhibition of SARS-CoV-2 cytopathic effect (100 nM) [%],inhibition of SARS-CoV-2 cytopathic effect (833.33 nM),inhibition of SARS-CoV-2 cytopathic effect (10000 nM)
Oc1cc2c(cc1O)CN(C(=S)NCCc1ccc(Cl)cc1)CCC2 [capsazepine],-5.03,-2.95,-0.11,-0.65%,3.42%
O=C1OC(c2ccc(O)cc2)(c2ccc(O)cc2)c2ccccc21 [phenolphthalein],-1.78,2.66,-1.09,-0.27%,0.56%
O=C(c1cc2ccccc2o1)N1CCN(Cc2ccccc2)CC1 [befuraline],-1.29,1.94,3.17,0.64%,-2.11%
CN1[C@@H]2CC[C@H]1C[C@@H](OC(=O)N1Cc3ccccc3NC1=O)C2,-1.09,-0.87,1.69,1.84%,-0.21%
FC(F)(F)C(F)(F)C(F)(F)C(F)(F)C(F)(F)C(F)(F)C(F)(F)C(F)(F)Br [perflubron],-0.32,1.61,1.51,-1.6%,0.45%
C=CCNC(=O)c1cc([N+](=O)[O-])cc2c(=O)[nH]c(Nc3ccc(Cl)c(Cl)c3)nc12,0.56,4.08,-1.8,9.51%,1.19%
Cc1c(C)c2c(c(C)c1O)CC[C@@](C)(CCC[C@H](C)CCC[C@H](C)CCCC(C)C)O2 [vitamin-E],3.32,3.3,2.84,0.81%,0.23%
CC(=O)OCC(=O)[C@@]1(O)[C@@H](C)C[C@H]2[C@@H]3CCC4=CC(=O)C=C[C@]4(C)[C@@]3(F)[C@@H](O)C[C@@]21C [betamethasone-acetate],-1.36,0.805,0.555,0.57%,-0.935%
CC1(CN)Cc2ccccc2C1,4.53,-3.63,-3.31,1.99%,-3.29%
NCC(=O)O,1.39,-0.35,1.12,-1.32%,0.49%
CC[C@@H](CO)NC(=O)[C@@H]1C=C2c3cccc4c3c(cn4C)C[C@H]2N(C)C1 [methysergide],-0.52,0.46,0.82,1.51%,0.92%
CC(C)c1c(NC(=O)Nc2ccc(Cl)cc2)c(=O)n(-c2ccccc2)n1C,0.15,0.39,0.07,-1.16%,-0.11%
COc1cc(OC)nc(O[C@H](C(=O)O)C(OC)(c2ccccc2)c2ccccc2)n1 [darusentan],0.26,-0.2,0.62,-2.26%,-0.49%
Nc1cc(Cl)c(N=C2NCCN2)c(Cl)c1 [apraclonidine],-2.77,1.32,-1.3,-1.26%,-0.76%
O=C(Cn1c(=O)sc2ccc(Cl)cc21)N1CCN(CCO)CC1 [tiaramide],-2.08,-1.84,-3.6,-1.93%,2.14%
O=C(NO)c1ccc(O)c(O)c1 [didox],1.58,0.68,1.83,-2.16%,-2.13%
CC1(C)CCC(C)(C)c2cc(C3(c4ccc5cc(C(=O)O)ccc5c4)SCCS3)ccc21,-0.61,2.69,1.81,1.35%,2.66%
C[C@@H]1CC(=O)c2c(ccc3c2C(=O)c2cccc(O)c2C3=O)C1 [ochromycinone],-3.4,-1.61,-3.55,-1.87%,-3.84%
CCCCc1nn(-c2ccccc2C(F)(F)F)c(=O)n1Cc1ccc(-c2ccccc2S(=O)(=O)NC(=O)c2sccc2C)cc1,0.19,-0.03,2.56,-2.77%,-1.65%
